Experimental data taken from article PMC7862700, “An all-to-all approach to the identification of sequence-specific readers for epigenetic DNA modifications on cytosine”.

How the values were obtained:
Assay in all cases: DAPPL (digital affinity profiling via proximity ligation, sequencing); 10 mM Tris-HCl pH 7.5, 50 mM NaCl, 1 mM DTT, 4% glycerol, room temperature, 30 min; GST-TFs on glutathione beads, 16-mer random dsDNA library, 0.1% formaldehyde crosslink after washing; high values mean tight binding
FLI1 = target: T1, FLI1 (Homo sapiens, UniProt Q01543 1-452); conditions: protein: recombinant; tags: N-terminal GST; dsDNA, one strand shown
T1 sequence: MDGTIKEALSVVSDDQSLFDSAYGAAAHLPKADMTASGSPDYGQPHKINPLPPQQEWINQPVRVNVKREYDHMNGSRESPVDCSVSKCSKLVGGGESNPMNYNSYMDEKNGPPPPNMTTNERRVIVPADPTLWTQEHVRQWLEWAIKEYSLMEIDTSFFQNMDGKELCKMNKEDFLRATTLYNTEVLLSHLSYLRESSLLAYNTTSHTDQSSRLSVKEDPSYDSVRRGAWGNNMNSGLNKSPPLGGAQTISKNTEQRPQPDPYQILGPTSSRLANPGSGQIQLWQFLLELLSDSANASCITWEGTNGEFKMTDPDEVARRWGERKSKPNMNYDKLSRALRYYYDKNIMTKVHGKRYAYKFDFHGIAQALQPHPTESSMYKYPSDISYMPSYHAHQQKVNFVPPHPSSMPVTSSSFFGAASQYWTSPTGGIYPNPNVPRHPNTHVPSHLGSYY
How it was run: (§1)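 GST fusions of human transcription factors were expressed in yeast and captured with glutathione beads. Once given DNA barcodes and pooled alongside a tag-only sample, they were incubated for 30 min at room temperature with 200 nmole of a random double-stranded 16-mer DNA library in Tris/NaCl/DTT/glycerol buffer, then washed, crosslinked (0.1% formaldehyde), proximity-ligated, PCR-amplified and sequenced on an Illumina NextSeq500. The binding signal of each hexamer is its read frequency for a factor divided by its frequency for the tag-only sample.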

ELK1 = target: T2, ELK1 (Homo sapiens, UniProt P19419 1-428); conditions: protein: recombinant; tags: N-terminal GST; dsDNA, one strand shown
T2 sequence: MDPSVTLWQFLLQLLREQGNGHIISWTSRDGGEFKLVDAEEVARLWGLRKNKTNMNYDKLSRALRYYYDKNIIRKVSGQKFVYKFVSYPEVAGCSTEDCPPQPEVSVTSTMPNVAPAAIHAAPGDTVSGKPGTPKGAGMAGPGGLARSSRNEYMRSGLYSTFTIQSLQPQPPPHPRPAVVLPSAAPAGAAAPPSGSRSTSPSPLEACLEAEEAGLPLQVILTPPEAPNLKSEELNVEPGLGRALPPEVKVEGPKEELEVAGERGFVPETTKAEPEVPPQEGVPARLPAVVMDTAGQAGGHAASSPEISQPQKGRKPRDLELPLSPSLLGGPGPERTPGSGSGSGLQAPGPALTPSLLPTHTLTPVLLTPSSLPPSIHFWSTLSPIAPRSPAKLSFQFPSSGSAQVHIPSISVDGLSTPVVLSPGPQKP
How it was run: as §1

GABPA = target: T3, GABPA (Homo sapiens, UniProt Q06546 1-454); conditions: protein: recombinant; tags: N-terminal GST; dsDNA, one strand shown
T3 sequence: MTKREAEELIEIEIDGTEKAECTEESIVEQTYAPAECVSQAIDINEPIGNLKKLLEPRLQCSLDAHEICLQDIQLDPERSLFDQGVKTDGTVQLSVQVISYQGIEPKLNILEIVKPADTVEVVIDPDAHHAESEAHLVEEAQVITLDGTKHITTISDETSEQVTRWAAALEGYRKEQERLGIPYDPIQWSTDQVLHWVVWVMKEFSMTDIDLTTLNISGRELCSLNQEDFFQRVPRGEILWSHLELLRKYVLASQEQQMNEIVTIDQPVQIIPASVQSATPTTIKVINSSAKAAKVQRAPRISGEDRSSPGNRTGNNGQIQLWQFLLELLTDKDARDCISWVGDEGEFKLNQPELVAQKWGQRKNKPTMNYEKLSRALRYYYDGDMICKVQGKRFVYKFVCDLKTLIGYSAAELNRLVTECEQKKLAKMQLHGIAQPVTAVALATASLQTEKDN
How it was run: as §1

ERG = target: T4, ERG (Homo sapiens, UniProt P11308 1-479); conditions: protein: recombinant; tags: N-terminal GST; dsDNA, one strand shown
T4 sequence: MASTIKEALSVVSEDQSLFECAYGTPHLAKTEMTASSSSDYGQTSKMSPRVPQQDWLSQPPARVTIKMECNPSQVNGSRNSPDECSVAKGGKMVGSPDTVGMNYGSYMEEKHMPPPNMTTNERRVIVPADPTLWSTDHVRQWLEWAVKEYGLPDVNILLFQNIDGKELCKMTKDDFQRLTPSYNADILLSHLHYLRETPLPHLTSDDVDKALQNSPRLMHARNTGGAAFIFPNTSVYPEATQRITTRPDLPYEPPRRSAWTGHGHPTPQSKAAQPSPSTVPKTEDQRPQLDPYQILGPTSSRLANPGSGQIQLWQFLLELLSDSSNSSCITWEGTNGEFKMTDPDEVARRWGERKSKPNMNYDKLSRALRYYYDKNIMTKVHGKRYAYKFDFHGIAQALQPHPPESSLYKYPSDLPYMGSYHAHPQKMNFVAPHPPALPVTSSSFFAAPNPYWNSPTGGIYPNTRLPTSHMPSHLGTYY
How it was run: as §1

ELF1 = ELF1 (Homo sapiens, UniProt P32519 1-619); conditions: protein: recombinant; tags: N-terminal GST; dsDNA, one strand shown
How it was run: as §1

EHF = target: T5, EHF (Homo sapiens, UniProt Q9NZC4 1-300); conditions: protein: recombinant; tags: N-terminal GST; dsDNA, one strand shown
T5 sequence: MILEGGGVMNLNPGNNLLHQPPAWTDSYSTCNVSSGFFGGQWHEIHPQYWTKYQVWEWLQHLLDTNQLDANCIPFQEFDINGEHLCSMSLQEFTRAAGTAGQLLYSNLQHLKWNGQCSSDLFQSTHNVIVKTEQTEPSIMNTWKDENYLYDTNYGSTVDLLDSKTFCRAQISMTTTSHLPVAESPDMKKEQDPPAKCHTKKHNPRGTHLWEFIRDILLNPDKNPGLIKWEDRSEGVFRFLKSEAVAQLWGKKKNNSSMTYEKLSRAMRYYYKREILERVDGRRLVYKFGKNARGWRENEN
How it was run: as §1

SPI1 = SPI1 (Homo sapiens, UniProt P17947 1-270); conditions: protein: recombinant; tags: N-terminal GST; dsDNA, one strand shown
How it was run: as §1

SPIB = SPIB (Homo sapiens, UniProt Q01892 1-262); conditions: protein: recombinant; tags: N-terminal GST; dsDNA, one strand shown
How it was run: as §1

ELK3 = target: T6, ELK3 (Homo sapiens, UniProt P41970 1-407); conditions: protein: recombinant; tags: N-terminal GST; dsDNA, one strand shown
T6 sequence: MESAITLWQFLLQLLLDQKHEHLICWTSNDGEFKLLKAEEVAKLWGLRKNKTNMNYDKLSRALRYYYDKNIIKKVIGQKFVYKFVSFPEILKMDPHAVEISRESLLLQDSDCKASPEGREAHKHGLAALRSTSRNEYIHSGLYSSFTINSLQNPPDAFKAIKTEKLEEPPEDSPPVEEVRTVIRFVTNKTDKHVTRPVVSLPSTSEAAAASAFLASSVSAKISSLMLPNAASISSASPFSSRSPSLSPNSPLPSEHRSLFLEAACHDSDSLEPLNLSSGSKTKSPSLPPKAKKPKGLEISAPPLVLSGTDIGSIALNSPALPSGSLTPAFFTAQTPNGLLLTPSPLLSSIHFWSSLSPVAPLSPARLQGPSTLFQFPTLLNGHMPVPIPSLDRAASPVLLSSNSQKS
How it was run: as §1

FEV = target: T7, FEV (Homo sapiens, UniProt Q99581 1-238); conditions: protein: recombinant; tags: N-terminal GST; dsDNA, one strand shown
T7 sequence: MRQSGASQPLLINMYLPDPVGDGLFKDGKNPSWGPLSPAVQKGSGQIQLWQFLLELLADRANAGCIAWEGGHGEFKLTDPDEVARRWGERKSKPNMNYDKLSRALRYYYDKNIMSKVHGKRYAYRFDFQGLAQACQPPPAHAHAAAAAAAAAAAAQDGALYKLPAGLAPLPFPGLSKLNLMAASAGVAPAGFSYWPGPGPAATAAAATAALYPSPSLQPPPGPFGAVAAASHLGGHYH
How it was run: as §1

ETV5 = ETV5 (Homo sapiens, UniProt P41161 1-510); conditions: protein: recombinant; tags: N-terminal GST; dsDNA, one strand shown
How it was run: as §1

HSF1 = HSF1 (Homo sapiens, UniProt Q00613 1-529); conditions: protein: recombinant; tags: N-terminal GST; chain copies: 3; dsDNA, one strand shown
How it was run: as §1

SPIC = target: T8, SPIC (Homo sapiens, UniProt Q8N5J4 1-248); conditions: protein: recombinant; tags: N-terminal GST; dsDNA, one strand shown
T8 sequence: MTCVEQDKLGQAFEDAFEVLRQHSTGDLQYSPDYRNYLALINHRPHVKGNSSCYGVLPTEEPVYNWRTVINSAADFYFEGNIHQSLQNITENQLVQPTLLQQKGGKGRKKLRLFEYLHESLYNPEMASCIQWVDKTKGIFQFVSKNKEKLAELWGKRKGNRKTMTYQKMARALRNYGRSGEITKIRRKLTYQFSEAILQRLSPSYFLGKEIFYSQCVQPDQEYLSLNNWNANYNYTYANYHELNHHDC
How it was run: as §1

ELF4 = ELF4 (Homo sapiens, UniProt Q99607 1-663); conditions: protein: recombinant; tags: N-terminal GST; dsDNA, one strand shown
How it was run: as §1

ELK4 = target: T9, ELK4 (Homo sapiens, UniProt P28324-2 1-405); conditions: protein: recombinant; tags: N-terminal GST; dsDNA, one strand shown
T9 sequence: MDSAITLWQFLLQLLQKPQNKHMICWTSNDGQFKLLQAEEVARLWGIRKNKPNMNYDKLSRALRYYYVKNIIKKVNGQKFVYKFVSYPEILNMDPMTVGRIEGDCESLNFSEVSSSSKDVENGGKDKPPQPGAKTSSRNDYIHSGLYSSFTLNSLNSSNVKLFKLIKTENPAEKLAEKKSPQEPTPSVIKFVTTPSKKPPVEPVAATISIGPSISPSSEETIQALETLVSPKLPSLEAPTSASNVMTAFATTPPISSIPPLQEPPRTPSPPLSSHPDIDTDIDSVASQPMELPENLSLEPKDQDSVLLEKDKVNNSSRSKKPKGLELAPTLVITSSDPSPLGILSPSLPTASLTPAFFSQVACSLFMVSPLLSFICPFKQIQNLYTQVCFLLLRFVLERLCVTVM
How it was run: as §1

ETV2 = target: T10, ETV2 (Homo sapiens, UniProt O00321 1-342); conditions: protein: recombinant; tags: N-terminal GST; dsDNA, one strand shown
T10 sequence: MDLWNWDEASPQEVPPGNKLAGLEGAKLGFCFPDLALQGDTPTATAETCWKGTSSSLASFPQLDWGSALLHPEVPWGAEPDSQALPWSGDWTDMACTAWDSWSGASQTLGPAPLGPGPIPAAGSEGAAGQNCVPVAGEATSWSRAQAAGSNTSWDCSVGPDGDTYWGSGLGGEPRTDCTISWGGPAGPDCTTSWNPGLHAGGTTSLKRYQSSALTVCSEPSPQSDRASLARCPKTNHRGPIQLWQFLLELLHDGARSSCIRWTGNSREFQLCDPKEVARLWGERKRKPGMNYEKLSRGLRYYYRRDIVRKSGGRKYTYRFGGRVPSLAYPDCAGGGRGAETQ
How it was run: as §1

ELF3 = target: T11, ELF3 (Homo sapiens, UniProt P78545 1-371); conditions: protein: recombinant; tags: N-terminal GST; dsDNA, one strand shown
T11 sequence: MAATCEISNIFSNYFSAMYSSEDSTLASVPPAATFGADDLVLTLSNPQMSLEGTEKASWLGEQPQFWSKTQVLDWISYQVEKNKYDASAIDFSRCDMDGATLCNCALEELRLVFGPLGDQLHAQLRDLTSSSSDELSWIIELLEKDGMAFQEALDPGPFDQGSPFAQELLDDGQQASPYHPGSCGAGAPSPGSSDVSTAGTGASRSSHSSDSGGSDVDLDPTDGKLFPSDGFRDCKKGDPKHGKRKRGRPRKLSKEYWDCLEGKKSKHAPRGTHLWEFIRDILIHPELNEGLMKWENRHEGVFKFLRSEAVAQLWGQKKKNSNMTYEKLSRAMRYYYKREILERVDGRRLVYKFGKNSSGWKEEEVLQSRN
How it was run: as §1

CRX = CRX (Homo sapiens, UniProt O43186 1-299); conditions: protein: recombinant; tags: N-terminal GST; dsDNA, one strand shown
How it was run: as §1

ETV1 = ETV1 (Homo sapiens, UniProt P50549 1-477); conditions: protein: recombinant; tags: N-terminal GST; dsDNA, one strand shown
How it was run: as §1

Chain of SPIB (Q01892 whole entry): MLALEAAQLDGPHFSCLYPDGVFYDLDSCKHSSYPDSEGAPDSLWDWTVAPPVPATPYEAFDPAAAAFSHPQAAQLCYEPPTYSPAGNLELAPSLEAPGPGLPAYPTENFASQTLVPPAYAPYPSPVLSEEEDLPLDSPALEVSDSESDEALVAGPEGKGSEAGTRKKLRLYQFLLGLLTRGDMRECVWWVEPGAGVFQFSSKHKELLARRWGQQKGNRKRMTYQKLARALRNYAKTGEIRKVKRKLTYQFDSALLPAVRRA
Chain of HSF1 (Q00613 whole entry): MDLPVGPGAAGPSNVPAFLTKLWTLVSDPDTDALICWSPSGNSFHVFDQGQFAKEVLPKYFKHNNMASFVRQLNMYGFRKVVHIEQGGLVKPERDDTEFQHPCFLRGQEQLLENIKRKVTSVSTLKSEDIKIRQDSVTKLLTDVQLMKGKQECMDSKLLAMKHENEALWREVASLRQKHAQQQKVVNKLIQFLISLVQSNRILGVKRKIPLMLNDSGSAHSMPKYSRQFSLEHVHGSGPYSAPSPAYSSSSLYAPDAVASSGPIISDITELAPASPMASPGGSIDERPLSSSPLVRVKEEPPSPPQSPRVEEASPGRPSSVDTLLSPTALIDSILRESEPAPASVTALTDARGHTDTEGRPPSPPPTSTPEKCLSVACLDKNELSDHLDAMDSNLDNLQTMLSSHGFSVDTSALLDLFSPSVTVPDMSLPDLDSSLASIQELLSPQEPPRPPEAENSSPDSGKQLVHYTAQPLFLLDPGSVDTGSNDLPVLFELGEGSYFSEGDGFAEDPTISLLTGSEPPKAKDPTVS
Chain of ETV1 (P50549 whole entry): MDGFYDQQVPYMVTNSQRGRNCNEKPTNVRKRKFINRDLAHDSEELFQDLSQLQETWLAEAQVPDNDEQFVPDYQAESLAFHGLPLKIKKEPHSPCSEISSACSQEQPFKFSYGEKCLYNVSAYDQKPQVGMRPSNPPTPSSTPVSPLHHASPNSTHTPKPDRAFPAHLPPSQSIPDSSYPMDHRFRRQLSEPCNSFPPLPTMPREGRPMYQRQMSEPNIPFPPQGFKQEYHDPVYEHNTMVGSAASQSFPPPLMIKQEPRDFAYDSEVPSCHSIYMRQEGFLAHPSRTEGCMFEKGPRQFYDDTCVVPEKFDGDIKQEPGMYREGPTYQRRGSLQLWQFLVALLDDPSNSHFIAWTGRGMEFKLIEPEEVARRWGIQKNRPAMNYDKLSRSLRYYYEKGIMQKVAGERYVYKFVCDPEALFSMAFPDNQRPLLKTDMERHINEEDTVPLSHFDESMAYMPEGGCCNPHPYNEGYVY
Chain of ELF1 (P32519 whole entry): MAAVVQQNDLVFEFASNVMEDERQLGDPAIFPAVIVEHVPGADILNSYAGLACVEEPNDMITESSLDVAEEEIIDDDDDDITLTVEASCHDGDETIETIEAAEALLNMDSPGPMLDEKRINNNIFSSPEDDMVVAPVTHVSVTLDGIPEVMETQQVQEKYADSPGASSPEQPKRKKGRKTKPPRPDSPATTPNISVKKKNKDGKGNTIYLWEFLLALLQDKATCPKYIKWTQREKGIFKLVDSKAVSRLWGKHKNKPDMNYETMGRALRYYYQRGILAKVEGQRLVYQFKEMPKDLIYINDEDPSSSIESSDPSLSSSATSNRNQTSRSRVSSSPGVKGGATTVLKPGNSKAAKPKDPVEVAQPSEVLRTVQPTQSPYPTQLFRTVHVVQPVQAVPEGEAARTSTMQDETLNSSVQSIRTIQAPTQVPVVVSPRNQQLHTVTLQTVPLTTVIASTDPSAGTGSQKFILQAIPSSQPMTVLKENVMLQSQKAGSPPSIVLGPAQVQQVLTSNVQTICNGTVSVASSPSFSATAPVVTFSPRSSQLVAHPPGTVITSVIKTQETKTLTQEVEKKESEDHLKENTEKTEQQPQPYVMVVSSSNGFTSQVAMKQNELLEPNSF
Chain of ETV5 (P41161 whole entry): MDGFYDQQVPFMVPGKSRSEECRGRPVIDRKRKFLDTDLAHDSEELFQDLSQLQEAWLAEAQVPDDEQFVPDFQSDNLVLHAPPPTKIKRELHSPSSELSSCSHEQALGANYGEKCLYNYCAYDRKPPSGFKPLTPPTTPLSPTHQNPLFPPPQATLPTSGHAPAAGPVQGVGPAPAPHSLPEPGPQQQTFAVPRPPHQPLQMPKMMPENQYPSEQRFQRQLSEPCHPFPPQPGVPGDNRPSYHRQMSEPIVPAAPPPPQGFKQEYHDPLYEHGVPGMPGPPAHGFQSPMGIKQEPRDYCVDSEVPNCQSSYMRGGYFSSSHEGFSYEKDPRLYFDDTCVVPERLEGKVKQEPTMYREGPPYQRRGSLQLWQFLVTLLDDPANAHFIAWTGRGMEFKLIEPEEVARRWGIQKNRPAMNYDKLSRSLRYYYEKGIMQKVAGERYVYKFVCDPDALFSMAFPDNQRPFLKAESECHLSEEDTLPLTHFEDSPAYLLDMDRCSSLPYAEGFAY
Chain of ELF4 (Q99607 whole entry): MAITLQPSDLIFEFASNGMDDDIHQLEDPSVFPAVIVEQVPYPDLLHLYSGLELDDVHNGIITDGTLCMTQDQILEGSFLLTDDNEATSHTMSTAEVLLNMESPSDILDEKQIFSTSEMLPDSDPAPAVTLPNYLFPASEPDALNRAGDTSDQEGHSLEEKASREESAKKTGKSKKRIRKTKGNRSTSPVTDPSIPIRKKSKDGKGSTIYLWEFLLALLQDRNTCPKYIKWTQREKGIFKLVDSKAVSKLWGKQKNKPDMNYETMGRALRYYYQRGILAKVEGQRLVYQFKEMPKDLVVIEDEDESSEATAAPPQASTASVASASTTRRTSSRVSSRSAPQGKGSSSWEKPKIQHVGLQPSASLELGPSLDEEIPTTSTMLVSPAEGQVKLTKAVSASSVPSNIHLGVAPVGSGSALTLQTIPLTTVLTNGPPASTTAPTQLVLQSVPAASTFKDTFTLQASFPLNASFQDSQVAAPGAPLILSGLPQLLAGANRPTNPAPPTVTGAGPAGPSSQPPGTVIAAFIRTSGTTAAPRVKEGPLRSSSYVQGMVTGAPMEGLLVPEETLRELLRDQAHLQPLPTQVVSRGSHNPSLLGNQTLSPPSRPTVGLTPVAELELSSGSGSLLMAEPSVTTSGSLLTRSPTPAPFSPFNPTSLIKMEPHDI
Chain of CRX (O43186 whole entry): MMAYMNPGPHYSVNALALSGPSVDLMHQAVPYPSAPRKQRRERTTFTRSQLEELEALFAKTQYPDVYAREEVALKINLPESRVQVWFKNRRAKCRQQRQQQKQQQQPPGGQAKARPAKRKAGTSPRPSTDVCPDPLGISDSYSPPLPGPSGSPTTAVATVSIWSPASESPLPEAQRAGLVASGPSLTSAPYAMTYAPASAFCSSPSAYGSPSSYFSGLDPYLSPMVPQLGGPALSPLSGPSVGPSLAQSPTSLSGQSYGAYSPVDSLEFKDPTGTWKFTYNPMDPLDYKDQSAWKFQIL

## TATCCG
FLI1
  binding signal: 2.64 fold enrichment (6-mer frequency, TF over GST control)
ELK1
  binding signal: 2.53 fold enrichment (6-mer frequency, TF over GST control)
GABPA
  binding signal: 2.26 fold enrichment (6-mer frequency, TF over GST control)
ERG
  binding signal: 3.2 fold enrichment (6-mer frequency, TF over GST control)
ELF1
  binding signal: 2.38 fold enrichment (6-mer frequency, TF over GST control)
EHF
  binding signal: 2.48 fold enrichment (6-mer frequency, TF over GST control)
SPI1
  binding signal: 2.29 fold enrichment (6-mer frequency, TF over GST control)
SPIB
  binding signal: 2.8 fold enrichment (6-mer frequency, TF over GST control)
ELK3
  binding signal: 2.41 fold enrichment (6-mer frequency, TF over GST control)
FEV
  binding signal: 4.84 fold enrichment (6-mer frequency, TF over GST control)
ETV5
  binding signal: 2.85 fold enrichment (6-mer frequency, TF over GST control)
HSF1
  binding signal: 1.54 fold enrichment (6-mer frequency, TF over GST control)
SPIC
  binding signal: 2.38 fold enrichment (6-mer frequency, TF over GST control)
ELF4
  binding signal: 2.2 fold enrichment (6-mer frequency, TF over GST control)
ELK4
  binding signal: 2.29 fold enrichment (6-mer frequency, TF over GST control)
ETV2
  binding signal: 2.68 fold enrichment (6-mer frequency, TF over GST control)
ELF3
  binding signal: 2.33 fold enrichment (6-mer frequency, TF over GST control)
CRX
  binding signal: 1.95 fold enrichment (6-mer frequency, TF over GST control)
ETV1
  binding signal: 2.72 fold enrichment (6-mer frequency, TF over GST control)
